# Results filed as inconclusive are left out. Active and inactive are the calls of the source.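 How the source made its calls, unless noted: active means normalized viability below 100% at a tested concentration; inactive means the rest.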
# What was measured:
# [1] = growth inhibition of DIPG glioma cells, dose response, cell-based, SU-DIPG-XIII, MIPE4.0, CellTiter-Glo, qHTS (AID 1347061; cut-off not given, nearly all actives have AC50 up to about 37 µM;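 further: cells exposed to compound for 48 hours before readout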); details: SU-DIPG-XIII viability, CellTiter-Glo ATP luminescence
# [2] = viability loss in pontine glioma line – cell-based, SU-DIPG-XXV, MIPE5.0, CellTiter-Glo, qHTS, dose response (AID 1347065; cut-off not given, nearly all actives have AC50 up to about 26 µM;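 further: cells exposed to compound for 48 hours before ATP readout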); details: CellTiter-Glo ATP luminescence
# [3] = SU-DIPG-XXV glioma cell viability, MIPE5.0 library, qHTS (AID 1347068; cut-off not given, nearly all actives have IC50 up to about 30 µM;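 on IC50: cells exposed to compound for 48 hours before viability readout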)
# [4] = sensitizers of A549 cells to miR-34 induction, primary screen, imaging, A549 dox-inducible miR-34, nuclei and caspase counts (AID 1347080;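 active means compounds whose cell count with miR-34 switched on is under 0.7 times the count with it off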); details: A549 miR-34 inducible, Hoechst nuclei count, 48 h
# [5] = modifiers of HSF1 nuclear foci, imaging, Selleck Cancer Library (AID 1347162; in the data active means plate-normalised HSF1 focus index below about 0.46); details: human cells, at 10 µM; SSMD: measured here: HSF1 foci SSMD mean; cell count: measured here: cell number; plate-normalised HSF1 focus index: stronger effect = lower value
# [6] = survival rescue of mitochondrial mutant cells in low glucose, primary screen, MELAS cybrids, Rieske KO mouse fibroblasts, CellTiter-Glo (AID 1508586;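 active means mean z-score across replicates of 1.96 or higher in either the MELAS or the Rieske mutant cell line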;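 further: z relative to plate mean and SD of compound and empty wells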)
# [7] = ovarian cancer cell viability with rucaparib, profiling panel, oncology-focused library, rucaparib conditional (AID 1508598); details: patient-derived ovarian cancer cells, CellTiter-Glo viability, 144 h, stronger effect = lower value
# [8] = SU-DIPG-VI glioma cell viability, MIPE4.0 library, CellTiter-Glo luminescence, qHTS (AID 1347066; cut-off not given, nearly all actives have AC50 up to about 30 µM;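 further: cells exposed to compound for 48 hours before readout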); details: CellTiter-Glo ATP luminescence
# [9] = growth inhibition of DIPG glioma cells, dose response, cell-based, SU-DIPG-IV, MIPE4.0, CellTiter-Glo, qHTS (AID 1347063; cut-off not given, nearly all actives have AC50 up to about 30 µM;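 further: compound exposure lasted 48 hours before the viability readout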); details: SU-DIPG-IV viability, CellTiter-Glo ATP luminescence
# [10] = at 0.000305 µM, OCI-C5x cells, with rucaparib 10 µM, 100% = cells with rucaparib alone
# [11] = at 0.000305 µM, OCI-C5x cells, without rucaparib
# [12] = at 0.000305 µM, OCI-P5x cells, with rucaparib 20 µM, 100% = cells with rucaparib alone
# [13] = at 0.000305 µM, OCI-P5x cells, without rucaparib
# [14] = at 0.00122 µM, OCI-C5x cells, with rucaparib 10 µM, 100% = cells with rucaparib alone
# [15] = at 0.00122 µM, OCI-C5x cells, without rucaparib
# [16] = at 0.00122 µM, OCI-P5x cells, with rucaparib 20 µM, 100% = cells with rucaparib alone
# [17] = at 0.00122 µM, OCI-P5x cells, without rucaparib
# [18] = at 0.00488 µM, OCI-C5x cells, with rucaparib 10 µM, 100% = cells with rucaparib alone
# [19] = at 0.00488 µM, OCI-C5x cells, without rucaparib
# [20] = at 0.00488 µM, OCI-P5x cells, with rucaparib 20 µM, 100% = cells with rucaparib alone
# [21] = at 0.00488 µM, OCI-P5x cells, without rucaparib
# [22] = at 0.0195 µM, OCI-C5x cells, with rucaparib 10 µM, 100% = cells with rucaparib alone
# [23] = at 0.0195 µM, OCI-C5x cells, without rucaparib
# [24] = at 0.0195 µM, OCI-P5x cells, with rucaparib 20 µM, 100% = cells with rucaparib alone
# [25] = at 0.0195 µM, OCI-P5x cells, without rucaparib
# [26] = at 0.0781 µM, OCI-C5x cells, with rucaparib 10 µM, 100% = cells with rucaparib alone
# [27] = at 0.0781 µM, OCI-C5x cells, without rucaparib
# [28] = at 0.0781 µM, OCI-P5x cells, with rucaparib 20 µM, 100% = cells with rucaparib alone
# [29] = at 0.0781 µM, OCI-P5x cells, without rucaparib
# [30] = at 0.313 µM, OCI-C5x cells, with rucaparib 10 µM, 100% = cells with rucaparib alone
# [31] = at 0.313 µM, OCI-C5x cells, without rucaparib
# [32] = at 0.313 µM, OCI-P5x cells, with rucaparib 20 µM, 100% = cells with rucaparib alone
# [33] = at 0.313 µM, OCI-P5x cells, without rucaparib
# [34] = at 1.25 µM, OCI-C5x cells, with rucaparib 10 µM, 100% = cells with rucaparib alone
# [35] = at 1.25 µM, OCI-C5x cells, without rucaparib
# [36] = at 1.25 µM, OCI-P5x cells, with rucaparib 20 µM, 100% = cells with rucaparib alone
# [37] = at 1.25 µM, OCI-P5x cells, without rucaparib
# [38] = at 5 µM, OCI-C5x cells, with rucaparib 10 µM, 100% = cells with rucaparib alone
# [39] = at 5 µM, OCI-C5x cells, without rucaparib
# [40] = at 5 µM, OCI-P5x cells, with rucaparib 20 µM, 100% = cells with rucaparib alone
# [41] = at 5 µM, OCI-P5x cells, without rucaparib
structure (smiles),measurement,setting,value
COc1ccc(COc2cc3oc(=O)c4cc(C(C)O)ccc4c3cc2OC)cc1 (stereo not given),outcome,[1],inactive
same,outcome,[2],inactive
same,outcome,[3],inactive
same,fold change,"[4]; stronger effect = lower value, cell number ratio, induced over uninduced",0.923 (inactive)
same,fold change,[4]; measured here: relative caspase fold change +Dox/-Dox,1.45
same,cell count,"[4]; measured here: total cells with miR-34 induction, stronger effect = lower value",7360
same,cell count,[4]; measured here: total cells without miR-34 induction,7980
same,SSMD,[5],-0.619
same,cell count,[5],7240
same,plate-normalised HSF1 focus index,[5],0.961 (inactive)
same,z-score,"[6]; MELAS cybrid survival, CellTiter-Glo 48 h, stronger effect = higher value",-0.463 (inactive)
same,z-score,"[6]; Rieske KO mouse fibroblast survival, CellTiter-Glo 72 h",0.921
same,viability,[7]; [10],108% (inactive)
same,viability,[7]; [11],122% (inactive)
same,viability,[7]; [12],103% (inactive)
same,viability,[7]; [13],97.5% (active)
same,viability,[7]; [14],119% (inactive)
same,viability,[7]; [15],114% (inactive)
same,viability,[7]; [16],108% (inactive)
same,viability,[7]; [17],98% (active)
same,viability,[7]; [18],121% (inactive)
same,viability,[7]; [19],104% (inactive)
same,viability,[7]; [20],98.6% (active)
same,viability,[7]; [21],101% (inactive)
same,viability,[7]; [22],118% (inactive)
same,viability,[7]; [23],118% (inactive)
same,viability,[7]; [24],99.9% (active)
same,viability,[7]; [25],98.3% (active)
same,viability,[7]; [26],122% (inactive)
same,viability,[7]; [27],114% (inactive)
same,viability,[7]; [28],103% (inactive)
same,viability,[7]; [29],96% (active)
same,viability,[7]; [30],113% (inactive)
same,viability,[7]; [31],100% (inactive)
same,viability,[7]; [32],102% (inactive)
same,viability,[7]; [33],92.5% (active)
same,viability,[7]; [34],126% (inactive)
same,viability,[7]; [35],107% (inactive)
same,viability,[7]; [36],103% (inactive)
same,viability,[7]; [37],94.4% (active)
same,viability,[7]; [38],132% (inactive)
same,viability,[7]; [39],130% (inactive)
same,viability,[7]; [40],92.1% (active)
same,viability,[7]; [41],90.6% (active)
Cc1cccc2c1CC[C@H](CN1CCC(c3c(Cl)cccc3Cl)CC1)C[C@@H]2O,outcome,[1],inactive
same,outcome,[8],inactive
CCn1c(-c2nonc2N)nc2c(C#CC(C)(C)O)ncc(OC[C@H]3CCCNC3)c21,AC50,[1],16.6 µM (active)
same,AC50,[9],7.43 µM (active)
same,AC50,[2],2.35 µM (active)
same,IC50,[3],16.6 µM (active)
same,SSMD,[5],1.18
same,cell count,[5],6930
same,plate-normalised HSF1 focus index,[5],1.06 (inactive)
same,viability,[7]; [10],119% (inactive)
same,viability,[7]; [11],119% (inactive)
same,viability,[7]; [12],98.8% (active)
same,viability,[7]; [13],93.1% (active)
same,viability,[7]; [14],129% (inactive)
same,viability,[7]; [15],125% (inactive)
same,viability,[7]; [16],100% (inactive)
same,viability,[7]; [17],99.7% (active)
same,viability,[7]; [18],133% (inactive)
same,viability,[7]; [19],119% (inactive)
same,viability,[7]; [20],109% (inactive)
same,viability,[7]; [21],99.7% (active)
same,viability,[7]; [22],118% (inactive)
same,viability,[7]; [23],125% (inactive)
same,viability,[7]; [24],107% (inactive)
same,viability,[7]; [25],109% (inactive)
same,viability,[7]; [26],124% (inactive)
same,viability,[7]; [27],119% (inactive)
same,viability,[7]; [28],89.1% (active)
same,viability,[7]; [29],101% (inactive)
same,viability,[7]; [30],113% (inactive)
same,viability,[7]; [31],131% (inactive)
same,viability,[7]; [32],85.8% (active)
same,viability,[7]; [33],109% (inactive)
same,viability,[7]; [34],114% (inactive)
same,viability,[7]; [35],136% (inactive)
same,viability,[7]; [36],72.5% (active)
same,viability,[7]; [37],90.8% (active)
same,viability,[7]; [38],94.5% (active)
same,viability,[7]; [39],128% (inactive)
same,viability,[7]; [40],67.2% (active)
same,viability,[7]; [41],68.3% (active)
